# Sampled rows, rich in hits. Any-hit rate of the full collection: about 2.4%.
# Prx2 Sm inh: blocks S. mansoni peroxiredoxin 2 enzymatic activity; S. mansoni Prx2 activity coupled to TGR/GSH (TGR is thioredoxin glutathione reductase), NADPH fluorescence loss, qHTS; Potency, µM; 65,000 tested, 0.07% active; AID 448
#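 Prx2 activity was followed as the loss of NADPH fluorescence (ex 365/em 450 nm), read every 30 sec for 8 min after H2O2 start. The enzyme mix (50 nM Prx2, 25 nM TGR, GSH, NADPH; pH 7.4 phosphate buffer) was incubated with compound for 15 min at room temperature first.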
# Anthrax LT inh: inhibitors of anthrax lethal toxin internalization. Cells, anthrax lethal toxin internalization, FRET ratio (460/530). Potency, µM (highest dose often 40 µM), inactives show at the highest dose activity change, negative = inhibition, hits mostly inhibitors. 70,000 tested, 0.67% active. AID 912; also: % is scaled to controls: 0 for no effect and ±100 for the full control effect; nearly all actives have a fitted effect of over 50% in size
# AmpC nodet inh: blocks E. coli AmpC beta-lactamase in absence of detergent; P00811; AmpC nitrocefin hydrolysis, absorbance 480 nm, no detergent; Potency, µM (doses to about 28.7 µM), inactives show top-dose activity change, negative = inhibition; 71,000 tested, 1.8% active; also: % of control where 0% means no effect
# Target sequence (P00811 whole entry, looked up): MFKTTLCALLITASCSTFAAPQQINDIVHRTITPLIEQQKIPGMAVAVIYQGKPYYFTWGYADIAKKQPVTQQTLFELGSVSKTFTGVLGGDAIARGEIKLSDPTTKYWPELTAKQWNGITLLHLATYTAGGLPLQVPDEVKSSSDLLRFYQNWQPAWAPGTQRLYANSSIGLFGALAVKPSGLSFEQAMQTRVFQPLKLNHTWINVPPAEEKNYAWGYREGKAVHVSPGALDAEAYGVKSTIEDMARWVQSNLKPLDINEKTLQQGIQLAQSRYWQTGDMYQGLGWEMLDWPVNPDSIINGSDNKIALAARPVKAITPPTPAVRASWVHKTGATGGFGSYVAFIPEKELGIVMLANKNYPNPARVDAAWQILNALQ
#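 AmpC, 20 mM phosphate pH 7.0; 15 min cpd preinc, RT; start with nitrocefin (800 uM stock); A480 kinetic read, 20 s intervals, 4 min. No-enzyme wells = negative control.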
# AmpC inh det: inhibitors of E. coli AmpC beta-lactamase with detergent | P00811 | purified AmpC, nitrocefin hydrolysis with detergent | Potency, µM (top dose mostly 28.7 µM), inactives show at the top dose activity change, negative = inhibition | 71,000 tested, 0.09% active | AID 584; active = well fitted curve in the direction sought with a large enough effect; inconclusive = small, poorly fitted or top-dose-only effect; also: % is scaled to controls: 0 for no effect and ±100 for the full control effect
#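 E. coli AmpC (5.3 nM) in 20 mM phosphate pH 7.0 with 0.01% Triton X-100, preincubated 15 min RT with compound; nitrocefin (2 uL of 800 uM stock) hydrolysis followed by 480 nm absorbance every 20 s over 4 min.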
# * hit, by the source's call; ? = inconclusive; · = no result shown; [ ] = remark or other dose. Unless noted, calls follow the shape of the full dose curve. Potency is read from the fitted curve at half-maximal effect.
SMILES,Prx2 Sm inh,Anthrax LT inh,AmpC nodet inh,AmpC inh det
O=C1Nc2ccccc2OC1CC(=O)N1CCCC1 (stereo unspecified),>57,5%,4µM*[single pt active],11%
CC(C)Cc1cc(C(=O)Nc2ccc3c(c2)OCO3)no1,>57,?,4µM*[single pt active],13%
CN1CCN(c2ccc(N)c(N3CCN(C)CC3)c2)CC1,>57,13µM*,10%,11%
COc1cccc(-c2cncnc2-n2ccnc2)c1,>57,8%,-16%,-11%
O=C(NC[C@@H]1CCCCN1)c1cc(OCC(F)(F)F)ccc1OCC(F)(F)F,>57,-1%[3.58 µM],-1%[12.8 µM],0%[12.8 µM]
O=C(Cc1ccccc1)Nc1nc2ccccc2[nH]1,>57,-7%,-17%,-5%
CCc1ccc(-n2c(O)cnc2Nc2nc(C)cc(C)n2)cc1,>57,-27%,4µM*[single pt active],10%
COc1cccc(NC(=O)c2oc3ccccc3c2NC(=O)C(C)(C)C)c1,>57,13µM*,11%,5%
CCOC(=O)N1CCC(NC(=O)CCc2c(C)nc3c(c(C)nn3-c3ccccc3)c2C)CC1,>57,-10%,4µM*[single pt active],12%
c1ccc(C(c2ccccc2)N2CC3(CCNCC3)C2)cc1,>57,10µM*,36%,-3%
Ic1ccccc1CN[C@@H]1C2CCN(CC2)[C@H]1C(c1ccccc1)c1ccccc1,>57,16µM*,91%,0%
Cc1nnc(NC(=O)CCCCCN2C(=O)C3C4C=CC(C4)C3C2=O)s1 (stereo unspecified),·,1%,4µM*[single pt active],8%
COCCNC(=O)CSc1nc2cc(OC)c(OC)cc2c(=O)n1Cc1ccco1,>57,6%,40%,-1%
Nc1nc2n(n1)C(c1c(F)cccc1Cl)CC(c1ccc(F)cc1)N2 (stereo unspecified),>57,-2%,4µM*[single pt active],15%
COC(=O)[C@@]1(C)C[C@@H]1[C@@H](NC(=O)[C@@]1(C)C[C@@H]1[C@@H](NC(=O)[C@@]1(C)C[C@@H]1[C@@H](NC(=O)[C@@]1(C)C[C@@H]1[C@@H](NC(=O)OCc1ccccc1)c1ccccc1)c1ccccc1)c1ccccc1)c1ccccc1,·,4%,1%,15%
O=C(Nc1ccc2c(c1)OCO2)C1Cc2ccccc2CN1S(=O)(=O)c1cccs1 (stereo unspecified),>57,?,10µM*[single pt active],-6%
O=C(Oc1ccccc1)N1CCC2(CCCN(c3ncccn3)C2)CC1,>57,-22%,76%,4%
CCOC(=O)N1CCN(c2c(NCCCOC(C)C)c(=O)c2=O)CC1,>57,-14%,4µM*[single pt active],8%
CC[C@@](N)(C(=O)O)c1ccc(C(=O)O)cc1,>57,0%,42%,4%
CCOC(=O)C1C2C=CC3(CN(c4ccc(Cl)c(F)c4)C(=O)C13)O2 (stereo unspecified),>57,14%,2µM*[single pt active],10%
Cc1ccc(C(=O)CC(C(=O)O)n2cccn2)cc1 (stereo unspecified),>57,8%,-6%,0%
O=C(O)c1ccc(Cl)cc1Cl,·,5%,-5%,10%
CO/N=C(\C(=O)N[C@@H]1C(=O)N2C(C(=O)O)=C(CSc3nc(=O)c(O)nn3C)CS[C@@H]12)c1csc(N)n1,>57,1%,13µM*,13µM*
Cc1ccc(C(=N)c2ccccc2Cc2cccc3ccccc23)c2ccccc12,>57,2.5µM*,2%[5.75 µM],-2%[5.75 µM]
CS(=O)(=O)Nc1cccc(-c2nc(Nc3ccc(F)cc3)c3ccccc3n2)c1,>57,10µM*,5%,18%
SMILES,Prx2 Sm inh,Anthrax LT inh,AmpC nodet inh,AmpC inh det
Cc1cccc(CNc2ncncc2-c2ccccc2C(F)(F)F)c1,>57,3%,37%,9%
Cc1noc(C)c1S(=O)(=O)N(CC(=O)N1CCn2c1nc1ccccc12)c1ccc(C(C)C)cc1,>57,?,4µM*[single pt active],10%
COc1cc2c(C)nc3onc(-c4ccccc4)c3c2cc1OC,>57,1µM*,104%,-4%
CC(=O)c1ccc(OCC(O)CN2CCN(Cc3ccccc3)CC2)cc1 (stereo unspecified),>57,-8%,4µM*[single pt active],14%
c1ccc(CN2CCN(CCCNc3ccc4nnc(-c5ccccc5)n4n3)CC2)cc1,>57,?,120%,8%
CCN(CC)C(=O)c1ccc(CS(=O)(=O)c2ccc(OC)cc2)o1,>57,-10%,4µM*[single pt active],14%
Cc1cc(C)cc(N(CC(=O)N2CCN(Cc3ccccc3)CC2)S(=O)(=O)c2c(C)noc2C)c1,>57,-1%,4µM*[single pt active],11%
CN(C)C[C@@H](O)c1ccc(Cl)c2ccccc12,>57,-16%[8 µM],12%[5.75 µM],12%[5.75 µM]
O=c1c2c([nH]c3ccc(Br)cc13)CCCC2,>57,3%,-16%,-3%
